The record followed here is PMC7862700, “An all-to-all approach to the identification of sequence-specific readers for epigenetic DNA modifications on cytosine”.

What all share (assay): DAPPL (digital affinity profiling via proximity ligation, sequencing); 10 mM Tris-HCl pH 7.5, 50 mM NaCl, 1 mM DTT, 4% glycerol, room temperature, 30 min; GST-TFs on glutathione beads, 16-mer random dsDNA library, 0.1% formaldehyde crosslink after washing; high values mean tight binding
Common to all, as to conditions: protein: recombinant; tags: N-terminal GST; dsDNA, one strand shown

In test [1] the target is T1, ERF (Homo sapiens, UniProt P50548 1-548).
T1 sequence: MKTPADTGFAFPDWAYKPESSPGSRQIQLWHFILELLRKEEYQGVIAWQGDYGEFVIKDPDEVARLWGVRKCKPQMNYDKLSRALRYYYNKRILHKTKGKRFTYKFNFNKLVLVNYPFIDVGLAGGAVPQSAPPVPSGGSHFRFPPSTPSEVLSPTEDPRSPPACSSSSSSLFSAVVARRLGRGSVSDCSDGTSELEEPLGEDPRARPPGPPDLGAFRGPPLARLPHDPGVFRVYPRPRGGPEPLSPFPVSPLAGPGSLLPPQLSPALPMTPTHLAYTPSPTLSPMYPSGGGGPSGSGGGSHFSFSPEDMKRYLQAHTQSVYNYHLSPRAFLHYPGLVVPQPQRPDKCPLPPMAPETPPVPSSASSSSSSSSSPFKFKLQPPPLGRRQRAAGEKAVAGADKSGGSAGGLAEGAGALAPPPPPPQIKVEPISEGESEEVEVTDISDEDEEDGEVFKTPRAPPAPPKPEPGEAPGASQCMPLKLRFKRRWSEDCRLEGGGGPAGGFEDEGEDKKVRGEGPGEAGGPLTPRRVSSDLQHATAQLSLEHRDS
In short, it runs like this: (§1)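 A tag-only sample was pooled with DNA-barcoded human transcription factors that had been expressed in yeast as GST fusions and captured on glutathione beads. The pools were incubated for 30 min at room temperature with 200 nmole of a random double-stranded 16-mer DNA library in Tris/NaCl/DTT/glycerol buffer, then washed, crosslinked with 0.1% formaldehyde, proximity-ligated (BsaI/T4 ligase, 1 h, 37 °C), PCR-amplified and sequenced on an Illumina NextSeq500. Binding signal is each hexamer's read frequency for a factor divided by its frequency for the tag-only sample.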

Test [2] has as its target T2, ETV3L (Homo sapiens, UniProt Q6ZN32 1-361).
T2 sequence: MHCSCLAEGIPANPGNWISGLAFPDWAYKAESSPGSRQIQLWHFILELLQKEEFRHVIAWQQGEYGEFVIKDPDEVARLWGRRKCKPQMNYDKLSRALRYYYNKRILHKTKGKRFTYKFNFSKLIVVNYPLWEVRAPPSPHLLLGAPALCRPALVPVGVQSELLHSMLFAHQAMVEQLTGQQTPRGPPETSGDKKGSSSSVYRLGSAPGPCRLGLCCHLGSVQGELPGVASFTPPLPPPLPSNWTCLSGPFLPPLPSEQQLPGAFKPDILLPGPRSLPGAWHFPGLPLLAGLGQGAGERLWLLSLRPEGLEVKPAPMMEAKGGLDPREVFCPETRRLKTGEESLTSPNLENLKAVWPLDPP
In outline:
as §1

Test [3] deals with T3, ETS2 (Homo sapiens, UniProt P15036 1-469).
T3 sequence: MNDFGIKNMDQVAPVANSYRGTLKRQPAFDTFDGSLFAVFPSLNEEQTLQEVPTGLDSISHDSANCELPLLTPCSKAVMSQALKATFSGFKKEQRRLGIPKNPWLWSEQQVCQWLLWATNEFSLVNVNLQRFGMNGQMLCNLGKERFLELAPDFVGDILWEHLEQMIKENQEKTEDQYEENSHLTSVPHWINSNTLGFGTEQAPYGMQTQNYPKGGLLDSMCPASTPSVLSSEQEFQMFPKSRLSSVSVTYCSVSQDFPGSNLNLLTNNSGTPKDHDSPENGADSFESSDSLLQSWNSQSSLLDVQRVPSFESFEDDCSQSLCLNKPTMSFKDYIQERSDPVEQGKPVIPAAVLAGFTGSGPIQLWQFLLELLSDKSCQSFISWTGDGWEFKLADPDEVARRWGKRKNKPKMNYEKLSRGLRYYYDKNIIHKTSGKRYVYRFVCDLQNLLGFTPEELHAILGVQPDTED
In outline:
as §1

Test [4] addresses T4, SPDEF (Homo sapiens, UniProt O95238 1-335).
T4 sequence: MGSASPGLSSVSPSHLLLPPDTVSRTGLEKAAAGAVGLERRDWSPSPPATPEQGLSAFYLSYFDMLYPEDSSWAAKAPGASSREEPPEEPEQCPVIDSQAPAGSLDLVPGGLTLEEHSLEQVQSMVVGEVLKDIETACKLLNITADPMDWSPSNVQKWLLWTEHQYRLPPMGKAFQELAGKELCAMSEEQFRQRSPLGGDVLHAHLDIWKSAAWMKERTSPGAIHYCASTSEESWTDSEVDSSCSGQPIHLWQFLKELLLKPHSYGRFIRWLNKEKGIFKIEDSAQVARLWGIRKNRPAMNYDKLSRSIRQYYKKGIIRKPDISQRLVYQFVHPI
In short, it runs like this:
as §1

For test [5], the target named is T5, ELF5 (Homo sapiens, UniProt Q9UKW6-2 1-255).
T5 sequence: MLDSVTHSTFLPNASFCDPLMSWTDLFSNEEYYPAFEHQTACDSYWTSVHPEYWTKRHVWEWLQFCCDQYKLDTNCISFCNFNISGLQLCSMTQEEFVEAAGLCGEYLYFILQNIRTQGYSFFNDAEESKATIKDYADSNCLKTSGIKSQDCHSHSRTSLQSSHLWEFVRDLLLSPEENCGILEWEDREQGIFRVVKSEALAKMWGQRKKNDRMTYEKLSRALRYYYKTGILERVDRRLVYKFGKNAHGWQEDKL
In outline: as §1

Test [6] addresses T6, ETV3 (Homo sapiens, UniProt P41162-2 1-143).
T6 sequence: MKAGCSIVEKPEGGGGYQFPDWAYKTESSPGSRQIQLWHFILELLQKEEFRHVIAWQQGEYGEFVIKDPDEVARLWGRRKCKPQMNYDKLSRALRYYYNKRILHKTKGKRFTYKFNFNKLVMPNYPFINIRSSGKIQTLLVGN
In outline:
as §1

Test [7] addresses ETV6 (Homo sapiens, UniProt P41212 1-452). In outline:
as §1

The target of test [8] is T7, ETV7 (Homo sapiens, UniProt Q9Y603 1-341).
T7 sequence: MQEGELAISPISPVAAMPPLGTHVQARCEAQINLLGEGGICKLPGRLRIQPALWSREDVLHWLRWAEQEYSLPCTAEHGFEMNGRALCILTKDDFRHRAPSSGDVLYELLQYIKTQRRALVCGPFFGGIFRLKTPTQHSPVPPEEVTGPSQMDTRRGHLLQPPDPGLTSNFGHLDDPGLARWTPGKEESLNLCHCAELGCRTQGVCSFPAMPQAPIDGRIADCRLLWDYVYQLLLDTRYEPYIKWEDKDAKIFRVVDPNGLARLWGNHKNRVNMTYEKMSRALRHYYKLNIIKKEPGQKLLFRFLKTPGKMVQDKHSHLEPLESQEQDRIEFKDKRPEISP
In outline:
as §1

Sequence of ETV6 (P41212 whole entry): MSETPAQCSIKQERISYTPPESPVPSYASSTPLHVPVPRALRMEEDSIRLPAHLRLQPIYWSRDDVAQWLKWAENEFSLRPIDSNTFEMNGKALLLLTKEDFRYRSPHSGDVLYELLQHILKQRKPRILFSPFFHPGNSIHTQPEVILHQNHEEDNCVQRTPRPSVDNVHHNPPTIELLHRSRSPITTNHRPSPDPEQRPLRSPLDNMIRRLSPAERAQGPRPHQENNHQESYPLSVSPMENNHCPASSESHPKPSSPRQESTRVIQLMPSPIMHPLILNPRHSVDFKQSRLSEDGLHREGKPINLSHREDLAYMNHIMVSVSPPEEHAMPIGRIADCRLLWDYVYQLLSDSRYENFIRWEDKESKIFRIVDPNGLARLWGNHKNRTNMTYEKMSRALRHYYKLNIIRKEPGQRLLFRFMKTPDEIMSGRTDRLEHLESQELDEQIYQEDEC

For CGGCTT, the binding signal in test [1] was 1.27 fold enrichment (6-mer frequency, TF over GST control); in test [2], 1.1 fold enrichment (6-mer frequency, TF over GST control); in test [3], 1.21 fold enrichment (6-mer frequency, TF over GST control); in test [4], 1.33 fold enrichment (6-mer frequency, TF over GST control); in test [5], 1.19 fold enrichment (6-mer frequency, TF over GST control); in test [6], 1.15 fold enrichment (6-mer frequency, TF over GST control). In addition, the binding signal in test [7] is 1.16 fold enrichment (6-mer frequency, TF over GST control).

On to GATCCC, for which the binding signal in test [1] was 1.3 fold enrichment (6-mer frequency, TF over GST control); in test [2], 1.2 fold enrichment (6-mer frequency, TF over GST control); in test [3] it was 1.11 fold enrichment (6-mer frequency, TF over GST control); in test [4], 1.27 fold enrichment (6-mer frequency, TF over GST control); in test [5] it was 1.1 fold enrichment (6-mer frequency, TF over GST control); in test [6], 1.11 fold enrichment (6-mer frequency, TF over GST control). In addition, the binding signal in test [7] was 1.12 fold enrichment (6-mer frequency, TF over GST control).

As to CAAAGC, the binding signal was 1.13 fold enrichment (6-mer frequency, TF over GST control) in test [1]; 1.07 fold enrichment (6-mer frequency, TF over GST control) in test [2]; 1 fold enrichment (6-mer frequency, TF over GST control) in test [3]; 1.06 fold enrichment (6-mer frequency, TF over GST control) in test [4]; 1.01 fold enrichment (6-mer frequency, TF over GST control) in test [5]; 1.08 fold enrichment (6-mer frequency, TF over GST control) in test [6]. In addition, the binding signal in test [7] was 1.08 fold enrichment (6-mer frequency, TF over GST control).

Consider CCACAA, for which the binding signal is 1.24 fold enrichment (6-mer frequency, TF over GST control) in test [1]; 1.26 fold enrichment (6-mer frequency, TF over GST control) in test [2]; 1.23 fold enrichment (6-mer frequency, TF over GST control) in test [3]; 1.14 fold enrichment (6-mer frequency, TF over GST control) in test [4]; 1.18 fold enrichment (6-mer frequency, TF over GST control) in test [5]; 1.12 fold enrichment (6-mer frequency, TF over GST control) in test [6]. For the same sequence, in test [7], the binding signal is 1.18 fold enrichment (6-mer frequency, TF over GST control).

Take TAGAAA: the binding signal in test [1] was 1.04 fold enrichment (6-mer frequency, TF over GST control); in test [2] it was 1.08 fold enrichment (6-mer frequency, TF over GST control); in test [3], 1.08 fold enrichment (6-mer frequency, TF over GST control); in test [4], 1.04 fold enrichment (6-mer frequency, TF over GST control); in test [8], 1.12 fold enrichment (6-mer frequency, TF over GST control); in test [6], 1.05 fold enrichment (6-mer frequency, TF over GST control). Moreover, the binding signal in test [7] was 1.06 fold enrichment (6-mer frequency, TF over GST control).

Take TAGGTT: the binding signal is 1.06 fold enrichment (6-mer frequency, TF over GST control) in test [1]; 1.08 fold enrichment (6-mer frequency, TF over GST control) in test [2]; 1.06 fold enrichment (6-mer frequency, TF over GST control) in test [3]; 1.17 fold enrichment (6-mer frequency, TF over GST control) in test [4]; 1.06 fold enrichment (6-mer frequency, TF over GST control) in test [5]; 1.14 fold enrichment (6-mer frequency, TF over GST control) in test [6]. Also, the binding signal in test [7] was 1.16 fold enrichment (6-mer frequency, TF over GST control).

As for GCTCAG, the binding signal was 1.18 fold enrichment (6-mer frequency, TF over GST control) in test [1]; 1.16 fold enrichment (6-mer frequency, TF over GST control) in test [2]; 1.06 fold enrichment (6-mer frequency, TF over GST control) in test [3]; 1.09 fold enrichment (6-mer frequency, TF over GST control) in test [4]; 1.01 fold enrichment (6-mer frequency, TF over GST control) in test [5]; 1.1 fold enrichment (6-mer frequency, TF over GST control) in test [6]. In addition, in test [7], the binding signal is 1.13 fold enrichment (6-mer frequency, TF over GST control).
